Where “and” joins values, the source holds several entries; their conditions need not be identical. Equal entries are not always repeated. Among all 5,500 compounds or so, about 2,000 (36%) were called active. Another 18% or so got no clear call; they are omitted. Cut-off read from the data, not from the text of the source: active = normalized growth mostly below about 0.91 (no sharp cut-off); inconclusive = no clear call, values can overlap the other calls; inactive = mostly above about 0.92. The list shows a part of the results.
Experiment: chemical genetic growth profiling, strain panel (AID 1159580);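 note: tested at 20 µM; growth read once vehicle control cultures reached saturation at 30 °C; 1 = growth at the plate median or of vehicle wells; lower values mean less growth of the strain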
Conditions: S. cerevisiae deletion strains, growth OD

Measured: normalized growth

CC12CCC3C(CC3(C)C)C(C)(CCC1=O)O2 (stereo unspecified)
inactive: locus YAL021C, strain ccr4, active compounds read low 1.04 | locus YAL026C, strain drs2, active compounds read low 1.01 | locus YAL030W, strain snc1, active compounds read low 0.994 | locus YBL061C, strain skt5, active compounds read low 0.99 | locus YBR009C, strain hhf1, active compounds read low 1.01 | locus YBR021W, strain FUR4, active compounds read low 1.01 | locus YBR023C, strain chs3, active compounds read low 0.996 | locus YBR171W, strain sec66, active compounds read low 0.985 | locus YBR229C, strain ROT2, active compounds read low 1.01 | locus YBR231C, strain swc5, active compounds read low 0.983 | locus YBR279W, strain paf1, active compounds read low 1.02 | locus YCL011C, strain gbp2, active compounds read low 1.01 | locus YCL016C, strain dcc1, active compounds read low 1.01 | locus YCL029C, strain bik1, active compounds read low 1.03 | locus YCL061C, strain MRC1, active compounds read low 1.01 | locus YCL069W, strain vba3, active compounds read low 1 | locus YCR088W, strain abp1, active compounds read low 0.981 | locus YDL005C, strain med2, active compounds read low 0.972 | locus YDL035C, strain GPR1, active compounds read low 1.01 | locus YDL040C, strain nat1, active compounds read low 0.99 | locus YDL074C, strain BRE1, active compounds read low 1.07 | locus YDL101C, strain DUN1, active compounds read low 1.02 | locus YDL185W, strain tfp1, active compounds read low 1.02 | locus YDL192W, strain arf1, active compounds read low 1.01 | locus YDR001C, strain nth1, active compounds read low 0.986 | locus YDR069C, strain doa4, active compounds read low 1.01 | locus YDR101C, strain arx1, active compounds read low 0.983 | locus YDR137W, strain rgp1, active compounds read low 0.977 | locus YDR159W, strain sac3, active compounds read low 0.982 | locus YDR162C, strain NBP2, active compounds read low 1.03 | locus YDR195W, strain ref2 0.934 | locus YDR297W, strain sur2, active compounds read low 1.01 | locus YDR318W, strain mcm21, active compounds read low 1.03 | locus YDR334W, strain swr1, active compounds read low 1 | locus YDR335W, strain msn5, active compounds read low 1 | locus YDR388W, active compounds read low 1.01 | locus YDR392W, strain spt3, active compounds read low 0.939 | locus YDR502C, strain sam2, active compounds read low 1.04 | locus YEL003W, strain gim4, active compounds read low 0.995 | locus YEL037C, strain rad23, active compounds read low 1.01 | locus YEL061C, strain CIN8 (second series), active compounds read low 0.992 | locus YEL061C, strain CIN8, active compounds read low 1.01 | locus YER015W, strain faa2, active compounds read low 1 | locus YER016W, strain bim1, active compounds read low 0.988 | locus YER110C, active compounds read low 1.02 | locus YER111C, strain swi4, active compounds read low 0.987 | locus YER155C, strain BEM2 (second series), active compounds read low 0.967 | locus YER155C, strain BEM2, active compounds read low 1.01 | locus YER167W, strain BCK2, active compounds read low 1 | locus YFR010W, strain ubp6, active compounds read low 1.01 | locus YGL078C, strain dbp3, active compounds read low 1.01 | locus YGL086W, strain mad1, active compounds read low 1.01 | locus YGL167C, strain pmr1, active compounds read low 0.99 | locus YGL173C, strain kem1, active compounds read low 0.999 | locus YGL227W, strain vid30, active compounds read low 0.989 | locus YGL240W, strain doc1, active compounds read low 0.943 | locus YGL248W, strain PDE1, active compounds read low 1.05 | locus YGL253W, strain hxk2, active compounds read low 1.02 | locus YGR078C, strain PAC10, active compounds read low 1.04 | locus YGR135W, strain pre9, active compounds read low 1.05 | locus YGR252W, strain gcn5, active compounds read low 1.07 | locus YHR013C, strain ard1, active compounds read low 1.01 | locus YHR027C, strain rpn1, active compounds read low 0.988 | locus YHR030C, strain SLT2, active compounds read low 1.01 and 1.05 | locus YHR079C, strain IRE1 (second series), active compounds read low 1.02 | locus YHR079C, strain IRE1, active compounds read low 1.03 | locus YHR094C, strain hxt1, active compounds read low 1.01 | locus YHR129C, strain ARP1, active compounds read low 1.01 | locus YHR142W, strain chs7, active compounds read low 1 | locus YHR200W, strain rpn10, active compounds read low 1.02 | locus YIL066C, strain RNR3, active compounds read low 1.01 | locus YIL073C, strain SPO22, active compounds read low 1.08 | locus YIL125W, strain kgd1, active compounds read low 1 | locus YIR030C, strain dcg1, active compounds read low 1.02 | locus YJL092W, strain hpr5, active compounds read low 0.997 | locus YJL095W, strain BCK1 (second series), active compounds read low 1.01 | locus YJL095W, strain BCK1, active compounds read low 1.06 and 1.04 | locus YJL115W, strain asf1, active compounds read low 0.976 | locus YJL129C, strain trk1, active compounds read low 0.991 | locus YJL134W, strain LCB3, active compounds read low 1.02 | locus YJL154C, strain vps35, active compounds read low 0.991 | locus YJL164C, strain tpk1, active compounds read low 1.04 | locus YJL166W, strain qcr8, active compounds read low 0.984 | locus YJL168C, strain set2, active compounds read low 1.01 | locus YJL187C, strain SWE1 (second series), active compounds read low 1.04 | locus YJL187C, strain SWE1, active compounds read low 1
